system: Plasmodium falciparum; assay: GSK_TCMDC: Inhibition of Plasmodium falciparum Dd2 in whole red blood cells, using parasite LDH activity as an index of growth. Test compounds present at 2uM; assay type: functional

Compared with `Cc1ccnc(NC(c2cccc(OCc3ccccc3)c2)c2ccc3cccnc3c2O)c1` (stereo not given), `OC(CNCc1ccccc1OCc1ccccc1)c1cccc(Cl)c1` (stereo not given) is higher in Inhibition: 88% for the first, 100% for the second.

Going from `COc1cc(OC)cc(-c2nn(-c3ccc([N+](=O)[O-])cc3C#N)c(=S)n2CC2CCCO2)c1` (stereo not given) to `COc1cc(F)c2ncc(C#N)c(CCN3CCC(NCc4ccc5c(c4)OCCO5)CC3)c2c1.Cl`, the Inhibition falls from 75% to 59%.

First: COc1cc2nc(Nc3ccc(C)cc3)nc(Nc3ccc(C)cc3)c2cc1OC.Cl
Second: CCOC(=O)c1ccc(-c2cnc(N)c(-c3nc4cccc(C)c4[nH]3)c2)cc1
The Inhibition of the first is higher: 100% for the first, 79% for the second.

Compared with `Cc1cc([N+](=O)[O-])ccc1NC(=O)Nc1cccc(C(F)(F)F)c1`, `O=C(Nc1ccc(F)c([N+](=O)[O-])c1)Nc1cc(C(F)(F)F)ccc1Cl` is lower in Inhibition: 100% for the first, 86% for the second.

Compared with `Cl.ON=C1CCc2cc(-c3[nH]c(-c4cccc(OCCNCc5ccc(F)cc5)c4)nc3-c3ccncc3)ccc21`, `NC(=O)C1CCN(Cc2ccc(-c3ccc(-c4nc5cc(C(F)(F)F)ccc5[nH]4)cc3)cc2)CC1.O=C(O)C(F)(F)F` is higher in Inhibition: 69% for the first, 90% for the second.

Going from `COc1ccc(Cl)cc1-c1nc(C(=O)NCCN2CCCCC2)c(C(C)C)s1.O=C(O)C(F)(F)F` to `CN(C)c1ccc(CN2CCCCC(NC(=O)c3cc(-c4ccccc4Cl)cs3)C2)cc1.O=C(O)C(F)(F)F` (stereo not given), the Inhibition falls from 37% to 14%.

First: CCC(Cc1cnc2nc(N)nc(N)c2n1)c1ccc(C(=O)O)cc1 (stereo not given)
Second: CC(O)C(=O)O.COc1cc(Cc2cnc(N)nc2N)c2c(c1OC)OC(C)(C)C=C2
The Inhibition of the first is lower: 0% for the first, 2% for the second.

Going from `O=C(Nc1ccc(Cn2ncc(N3CCCNCC3)c(Cl)c2=O)cc1)Nc1ccc(-c2ccccc2)cc1` to `O=C(Nc1ccc(Cl)c(Cl)c1)Nc1ccc2nccc(N3CCN(Cc4ccccc4)CC3)c2c1`, the Inhibition rises from 41% to 100%.

Compared with `Cl.O=C(/C=C/c1ccc(Cl)c(Cl)c1)N1CCC(CN2CCC(c3c[nH]c4ncccc34)CC2)CC1`, `O=C(C=Cc1ccc(-c2ccccc2)cc1)N1CCC(CCN2CCC(c3c[nH]c4ccccc34)CC2)CC1` is lower in Inhibition: 20% for the first, 16% for the second.

Compared with `O=C(/C=C/c1ccc(Cl)c(Cl)c1)NC1CCN(Cc2ccc(O)cc2)CC1.O=C(O)C(F)(F)F`, `O=C(/C=C/c1ccc(Cl)c(Cl)c1)NCCCCCN1CC[C@H](NC(=O)c2sc3ccccc3c2Cl)C1` is lower in Inhibition: 43% for the first, 3% for the second.

Compared with `Cc1ccnc(-n2c(C)cc(C=C3SC(=Nc4ccccc4)N(Cc4ccco4)C3=O)c2C)c1`, `Cc1ccc(F)c(CN2CCC(N3CC(c4ccccc4)(c4ccccc4)OC3=O)CC2)c1Cl` is lower in Inhibition: 98% for the first, 89% for the second.

Compared with `Cc1c(F)cc(C(=O)NC2CC2)cc1-c1ccc2c(c1)c(C)nn2S(=O)(=O)c1cccs1`, `O=C(NC1CCN(Cc2ccccc2)CC1)c1ccc(-c2nc3cc(Cl)c(Cl)cc3[nH]2)c(F)c1` is lower in Inhibition: 92% for the first, 83% for the second.

Going from `C=C[C@]1(C)C[C@@H](OC(=O)c2cncn(COC)c2=O)[C@]2(C)[C@H](C)CC[C@]3(CCC(=O)[C@H]32)[C@@H](C)[C@@H]1O` to `CCC(C)c1ccc(NC(=O)c2ccc(S(=O)(=O)Nc3ccc(OC)c(N4CCN(CC5CC5)CC4)c3)cc2)cc1.O=C(O)C(F)(F)F` (stereo not given), the Inhibition rises from 7% to 17%.

First: NC1CCN(c2nc(NCCCc3ccc(O)cc3)nc(NCc3ccccc3-c3ccc(C(F)(F)F)cc3)n2)CC1.O=C(O)C(F)(F)F
Second: CCOC(=O)c1cc(C(=O)NCCCCN2CCC(c3ccc(CC)cc3OCC)CC2)ccc1-c1ccc(C(F)(F)F)cc1
The Inhibition of the first is higher: 88% for the first, 71% for the second.

Going from `Br.Oc1ccc2nc(N3CCNCC3)nc(NCCCc3ccccc3)c2c1` to `COc1ccc2nccc(N3CCC(CCNCc4ccc5c(n4)NC(=O)CO5)CC3)c2c1.Cl`, the Inhibition rises from 0% to 50%.

First: COc1cc(NCC(C)CNCc2cn(Cc3ccccc3)c3ccccc23)nc2ccccc12 (stereo not given)
Second: COc1ccc(CN2CCCN(Cc3cccc(NC(=O)c4ccc5ccccc5c4)c3)CC2)cc1.O=C(O)C(F)(F)F
The Inhibition of the first is higher: 55% for the first, 11% for the second.

Going from `NC1CCN(Cc2cccc(-c3csc(-c4nc5ccccc5[nH]4)c3)c2)C1.O=C(O)C(F)(F)F` (stereo not given) to `O=C(O)C(F)(F)F.O=S(=O)(NCCN1CCCC1)c1ccc(-c2cccc(CNCc3ccccc3)c2)s1`, the Inhibition rises from 10% to 43%.

Going from `Cc1ccccc1C1CCN(C2CCC(NC(=O)/C=C/c3c[nH]c4ccccc34)CC2)CC1` (stereo not given) to `Cc1cc(C(=O)Nc2ccc3c(c2)CCN3C2CCN(Cc3csc4ccccc34)C2)no1` (stereo not given), the Inhibition rises from 51% to 96%.

First: COc1ccc2ncc(C#N)c(CCN3CCC(NCc4ccc5c(c4)OCCO5)CC3)c2c1.Cl
Second: O=C(NC1CCCc2ccccc21)C1CCCN(C(=O)c2ccc(O)c(-c3ccc(Cl)c(Cl)c3)c2)C1 (stereo not given)
The Inhibition of the first is lower: 31% for the first, 54% for the second.

First: Cc1n[nH]c2cc(F)c(-c3cc(OC[C@@H](N)Cc4ccccc4)cnc3-c3ccoc3)cc12.O=C(O)C(F)(F)F
Second: COC(=O)CCCCOc1c(OC)cc(Cc2cnc(N)nc2N)cc1OC
The Inhibition of the first is higher: 15% for the first, 0% for the second.

Source: ChEMBL document CHEMBL1157539, “Thousands of chemical starting points for antimalarial lead identification” (Nature, 2010)
